Assays:
[1] = target: Mitogen-activated protein kinase kinase kinase kinase 4 (Homo sapiens) (UniProt O95819); conditions: at 1 µM;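 also: reported figure is an averaged inhibition value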
[2] = target: Dual specificity mitogen-activated protein kinase kinase 1 (Homo sapiens) (UniProt Q02750); conditions: at 0.1 µM
[3] = target: Dual specificity mitogen-activated protein kinase kinase 1 (Homo sapiens) (UniProt Q02750); conditions: at 1 µM
[4] = target: Misshapen-like kinase 1 (Homo sapiens) (UniProt Q8N4C8); conditions: at 0.1 µM
[5] = target: Misshapen-like kinase 1 (Homo sapiens) (UniProt Q8N4C8); conditions: at 1 µM
[6] = target: T1, Serine/threonine-protein kinase 4 (Homo sapiens) (UniProt Q13043); conditions: at 0.1 µM
T1 sequence (whole entry): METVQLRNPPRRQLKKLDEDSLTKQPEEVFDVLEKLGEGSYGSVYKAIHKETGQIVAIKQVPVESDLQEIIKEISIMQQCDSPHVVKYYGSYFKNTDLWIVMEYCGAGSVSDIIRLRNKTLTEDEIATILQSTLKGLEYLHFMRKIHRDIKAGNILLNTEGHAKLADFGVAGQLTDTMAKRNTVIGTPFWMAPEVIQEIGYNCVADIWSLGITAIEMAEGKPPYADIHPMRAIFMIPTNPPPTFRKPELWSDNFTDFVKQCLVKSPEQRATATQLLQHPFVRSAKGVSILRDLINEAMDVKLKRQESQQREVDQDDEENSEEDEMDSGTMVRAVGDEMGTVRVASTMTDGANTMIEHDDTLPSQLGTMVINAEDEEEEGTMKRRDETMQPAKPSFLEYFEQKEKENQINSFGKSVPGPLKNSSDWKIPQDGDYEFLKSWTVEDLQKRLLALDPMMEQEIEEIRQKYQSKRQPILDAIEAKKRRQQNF

[7] = target: T1, Serine/threonine-protein kinase 4 (Homo sapiens); conditions: at 1 µM
[8] = target: T2, Serine/threonine-protein kinase 3 (Homo sapiens) (UniProt Q13188); conditions: at 0.1 µM
T2 sequence (whole entry): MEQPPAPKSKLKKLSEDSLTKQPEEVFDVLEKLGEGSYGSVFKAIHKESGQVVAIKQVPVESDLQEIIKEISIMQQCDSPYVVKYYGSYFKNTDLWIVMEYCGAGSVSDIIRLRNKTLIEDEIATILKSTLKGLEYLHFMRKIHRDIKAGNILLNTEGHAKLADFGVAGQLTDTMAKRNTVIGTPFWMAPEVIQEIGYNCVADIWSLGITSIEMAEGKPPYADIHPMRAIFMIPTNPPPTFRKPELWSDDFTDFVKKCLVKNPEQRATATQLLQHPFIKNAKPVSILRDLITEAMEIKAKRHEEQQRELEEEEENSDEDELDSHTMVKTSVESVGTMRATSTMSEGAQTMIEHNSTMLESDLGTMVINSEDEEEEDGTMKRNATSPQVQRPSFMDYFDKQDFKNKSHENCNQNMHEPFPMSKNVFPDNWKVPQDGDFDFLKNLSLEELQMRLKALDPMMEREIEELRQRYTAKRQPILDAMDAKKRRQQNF

[9] = target: T2, Serine/threonine-protein kinase 3 (Homo sapiens); conditions: at 1 µM
[10] = target: Serine/threonine-protein kinase 26 (Homo sapiens) (UniProt Q9P289); conditions: at 0.1 µM
Serine/threonine-protein kinase 26 (Homo sapiens), sequence (Q9P289 2-416 limits assumed): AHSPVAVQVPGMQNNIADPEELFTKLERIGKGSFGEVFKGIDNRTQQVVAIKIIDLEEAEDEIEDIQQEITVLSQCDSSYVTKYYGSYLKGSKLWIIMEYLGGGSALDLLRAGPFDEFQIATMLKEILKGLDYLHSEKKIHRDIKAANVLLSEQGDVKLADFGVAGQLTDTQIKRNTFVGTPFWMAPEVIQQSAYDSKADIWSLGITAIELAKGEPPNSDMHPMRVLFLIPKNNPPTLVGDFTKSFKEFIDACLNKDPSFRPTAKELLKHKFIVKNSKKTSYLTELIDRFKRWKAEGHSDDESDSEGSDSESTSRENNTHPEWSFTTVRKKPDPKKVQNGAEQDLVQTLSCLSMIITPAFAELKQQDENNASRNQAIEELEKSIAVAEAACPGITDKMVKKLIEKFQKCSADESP

Dual specificity mitogen-activated protein kinase kinase 1 (Homo sapiens), sequence (Q02750 whole entry): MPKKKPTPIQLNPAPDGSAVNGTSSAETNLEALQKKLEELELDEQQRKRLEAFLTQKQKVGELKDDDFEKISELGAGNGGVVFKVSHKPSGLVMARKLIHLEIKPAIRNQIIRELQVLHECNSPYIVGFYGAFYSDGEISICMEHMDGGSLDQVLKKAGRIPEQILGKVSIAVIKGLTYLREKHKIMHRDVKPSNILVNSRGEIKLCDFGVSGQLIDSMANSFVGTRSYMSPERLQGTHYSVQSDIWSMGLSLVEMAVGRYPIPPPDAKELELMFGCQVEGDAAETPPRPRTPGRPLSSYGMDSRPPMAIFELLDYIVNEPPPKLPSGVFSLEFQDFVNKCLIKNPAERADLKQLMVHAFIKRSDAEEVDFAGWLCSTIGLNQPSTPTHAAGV
Mitogen-activated protein kinase kinase kinase kinase 4 (Homo sapiens), sequence (O95819 2-1239 limits assumed): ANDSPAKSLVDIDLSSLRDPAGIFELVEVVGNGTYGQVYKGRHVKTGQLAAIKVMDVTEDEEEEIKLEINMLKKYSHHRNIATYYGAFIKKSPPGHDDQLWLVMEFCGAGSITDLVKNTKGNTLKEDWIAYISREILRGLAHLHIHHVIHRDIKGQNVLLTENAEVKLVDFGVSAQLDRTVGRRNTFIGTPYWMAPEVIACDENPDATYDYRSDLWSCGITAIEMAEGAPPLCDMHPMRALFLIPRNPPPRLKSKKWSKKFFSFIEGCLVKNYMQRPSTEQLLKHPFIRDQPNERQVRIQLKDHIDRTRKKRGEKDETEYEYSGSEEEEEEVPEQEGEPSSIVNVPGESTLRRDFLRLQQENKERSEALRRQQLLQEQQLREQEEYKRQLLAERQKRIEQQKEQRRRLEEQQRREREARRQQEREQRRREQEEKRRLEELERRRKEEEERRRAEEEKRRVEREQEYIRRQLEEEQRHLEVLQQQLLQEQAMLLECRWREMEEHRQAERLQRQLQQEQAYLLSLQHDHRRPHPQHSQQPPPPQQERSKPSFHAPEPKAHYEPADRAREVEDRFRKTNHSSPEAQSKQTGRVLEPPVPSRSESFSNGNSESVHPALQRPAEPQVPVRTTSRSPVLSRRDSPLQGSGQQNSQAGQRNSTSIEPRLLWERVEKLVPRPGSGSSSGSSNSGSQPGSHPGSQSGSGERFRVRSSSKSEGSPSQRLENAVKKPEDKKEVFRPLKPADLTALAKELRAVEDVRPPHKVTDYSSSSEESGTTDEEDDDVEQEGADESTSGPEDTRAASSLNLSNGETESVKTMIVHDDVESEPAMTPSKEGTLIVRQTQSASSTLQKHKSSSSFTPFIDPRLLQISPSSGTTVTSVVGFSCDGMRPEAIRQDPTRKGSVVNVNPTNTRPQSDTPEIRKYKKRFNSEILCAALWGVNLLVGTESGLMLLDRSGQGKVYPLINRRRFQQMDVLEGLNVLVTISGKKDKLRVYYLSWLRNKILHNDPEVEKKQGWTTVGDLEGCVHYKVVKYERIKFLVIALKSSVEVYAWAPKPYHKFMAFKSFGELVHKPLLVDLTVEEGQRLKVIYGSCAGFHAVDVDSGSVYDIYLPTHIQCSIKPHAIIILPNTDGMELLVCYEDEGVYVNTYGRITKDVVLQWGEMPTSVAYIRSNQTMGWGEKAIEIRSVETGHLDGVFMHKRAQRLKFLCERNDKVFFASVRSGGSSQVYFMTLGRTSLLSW
Misshapen-like kinase 1 (Homo sapiens), sequence (Q8N4C8 whole entry, looked up): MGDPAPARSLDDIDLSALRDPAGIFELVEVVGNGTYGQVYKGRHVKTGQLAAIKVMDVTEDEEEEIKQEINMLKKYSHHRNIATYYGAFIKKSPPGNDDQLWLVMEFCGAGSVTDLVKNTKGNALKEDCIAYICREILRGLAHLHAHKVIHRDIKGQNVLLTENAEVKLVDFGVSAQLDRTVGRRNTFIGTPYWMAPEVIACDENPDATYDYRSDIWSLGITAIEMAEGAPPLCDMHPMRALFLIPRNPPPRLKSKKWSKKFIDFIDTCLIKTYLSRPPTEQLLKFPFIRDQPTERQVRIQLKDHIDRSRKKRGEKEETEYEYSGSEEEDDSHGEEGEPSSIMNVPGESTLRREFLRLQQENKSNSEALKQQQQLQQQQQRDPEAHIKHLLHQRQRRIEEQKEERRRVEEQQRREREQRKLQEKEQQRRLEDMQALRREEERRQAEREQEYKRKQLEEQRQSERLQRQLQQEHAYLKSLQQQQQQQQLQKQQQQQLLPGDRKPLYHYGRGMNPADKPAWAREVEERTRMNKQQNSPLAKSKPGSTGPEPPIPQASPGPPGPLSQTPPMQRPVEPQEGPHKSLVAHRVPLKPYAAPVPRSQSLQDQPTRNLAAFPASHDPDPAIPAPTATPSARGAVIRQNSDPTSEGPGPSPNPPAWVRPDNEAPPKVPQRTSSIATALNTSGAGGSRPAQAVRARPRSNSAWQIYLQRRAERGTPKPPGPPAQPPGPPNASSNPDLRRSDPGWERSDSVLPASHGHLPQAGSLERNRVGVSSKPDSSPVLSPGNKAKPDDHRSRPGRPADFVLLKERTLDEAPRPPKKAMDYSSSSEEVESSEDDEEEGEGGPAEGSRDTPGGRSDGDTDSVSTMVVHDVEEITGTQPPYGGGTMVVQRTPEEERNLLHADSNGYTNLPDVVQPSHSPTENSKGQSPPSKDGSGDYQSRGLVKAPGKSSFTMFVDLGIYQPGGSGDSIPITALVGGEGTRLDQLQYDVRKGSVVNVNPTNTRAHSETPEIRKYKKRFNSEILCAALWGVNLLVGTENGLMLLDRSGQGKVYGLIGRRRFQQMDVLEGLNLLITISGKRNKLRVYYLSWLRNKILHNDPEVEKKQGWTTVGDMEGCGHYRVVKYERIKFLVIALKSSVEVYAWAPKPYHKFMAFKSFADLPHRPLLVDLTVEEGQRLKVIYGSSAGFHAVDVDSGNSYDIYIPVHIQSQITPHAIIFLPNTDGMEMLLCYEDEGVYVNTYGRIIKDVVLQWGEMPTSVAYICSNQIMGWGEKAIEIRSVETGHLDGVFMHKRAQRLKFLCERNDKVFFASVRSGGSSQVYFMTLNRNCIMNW

SMILES	inhibition [1] [%]	inhibition [2] [%]	inhibition [3] [%]	inhibition [4] [%]	inhibition [5] [%]	inhibition [6] [%]	inhibition [7] [%]	inhibition [8] [%]	inhibition [9] [%]	inhibition [10] [%]
O=C(Nc1n[nH]c2cc(-c3ccc(F)cc3)ccc12)C1CC1	70.1	3.48	3.42	16.2	56	2.34	4.72	2.91	4.55	-1.43
CC(=O)Nc1cccc(C#Cc2cncnc2Nc2ccc(OCc3cccc(F)c3)c(Cl)c2)c1	2.59	2.07	3.13	2.21	3.87	3.97	5.79	4.97	2.1	1.4
Cc1cccc2c1NC(=O)/C2=N\Nc1ccc(S(N)(=O)=O)cc1	48.9	2.57	1.95	7.44	34.6	6.81	24.4	7.49	15.2	-2.65
CC(C)(CO)CNC(=O)c1ccc2c(c1)/C(=N/Nc1ccc(S(N)(=O)=O)cc1)C(=O)N2	18.8	6.31	43.1	1.9	13.1	40.7	80.2	31.6	77.1	0.44
CCNC(=O)O[C@H]1CN[C@H](C#Cc2cc3ncnc(Nc4ccc(OCc5cccc(F)c5)c(Cl)c4)c3s2)C1	5.98	2.35	1.8	4.31	5.58	5.6	5.6	6.17	5.21	-1.55
Nc1nc(-c2ccc(F)cc2)c(-c2ccc3ncccc3n2)s1	61.8	6.1	4.31	13.2	47.9	6.16	6.98	7.16	5.82	0.24
COc1ccc(-c2oc3ncnc(N)c3c2-c2ccc(NC(=O)Nc3cc(C(F)(F)F)ccc3F)cc2)cc1	10.1	6.74	7.26	6.56	6.71	12.5	19.3	12.7	18.3	0.51
CC1=C(C(=O)Nc2cc(Cl)c3[nH]ncc3c2)C(c2ccc(C(F)(F)F)cc2)CC(=O)N1 (stereo not given)	10.2	9.84	35.5	4.68	9.18	3.11	5.19	1.89	4.7	0.06
CNC(=O)c1cncc(/C=C/c2ccccc2Cl)c1	15.2	-0.39	2.24	2.28	15.4	4.63	7.5	5.87	7.94	1.78
[O-][S+]1CCN(Cc2ccc(-c3ccc4ncnc(Nc5ccc(OCc6cccc(F)c6)c(Cl)c5)c4c3)o2)CC1	9.56	5.35	4.93	7.98	8	6.28	8.16	8.11	9.49	0.51
CS(=O)(=O)CCNCc1ccc(-c2ccc3ncnc(Nc4ccc(OCc5ccccc5)c(C(F)(F)F)c4)c3c2)o1	4.73	3.83	3.81	5.41	5.83	2.67	3.71	4.04	4.03	-1.35
Cc1ccc(O)cc1Nc1ccnc2cc(-c3ccccn3)ccc12	75.5	6.05	4.87	21.3	65.2	7.99	8.81	8.56	6.61	-2.79
CCCN1CCC(c2ccc(Nc3nc(Nc4cc(F)ccc4C(N)=O)c4cc[nH]c4n3)c(OC)c2)CC1	78.9	9.27	37.7	21.8	70.2	10.6	43.9	5.71	13.8	-0.72
O=S(=O)(CCNCc1ccc(-c2ccc3ncnc(Nc4ccc(OCc5cccc(F)c5)c(Cl)c4)c3c2)o1)c1ccccc1	10.8	6.48	5.62	5.49	5.63	4.83	7.44	8.36	9.44	-1.43
NS(=O)(=O)c1ccc(N/N=C2\C(=O)Nc3ccc4ncccc4c32)cc1	82.4	14.3	61.1	34.1	76.2	84.6	89.5	80.3	88.3	43.6
c1ccc(-c2nc3n(c2-c2ccc4c(c2)OCO4)CCC3)nc1	6.59	1.98	1.68	3.49	6.24	0.85	1.63	1.29	1.9	0.34
COc1cc2c(cc1Nc1nc(Nc3ccsc3C(N)=O)c3cc[nH]c3n1)N(C(=O)CN(C)C)CCC2(C)C	14.8	6.86	12.3	11.4	15.3	15.6	47.7	12.3	22.1	3.1
CNC(=O)c1cc(-c2ccc(F)cc2)cc(-c2ccc(S(=O)(=O)N3CCCC3)cc2)c1N	7.55	2.79	4.52	4.69	5.6	0.78	1.31	0.82	1.3	-0.65
CN(C)CCOc1ccc(-c2nc(-c3ccncc3)c(-c3ccc4c(c3)CC/C4=N\O)[nH]2)cc1	47.2	4.37	3.23	8.74	37.3	4.67	6.56	4.63	4.58	-1.19

SMILES	inhibition [1] [%]	inhibition [2] [%]	inhibition [3] [%]	inhibition [4] [%]	inhibition [5] [%]	inhibition [6] [%]	inhibition [7] [%]	inhibition [8] [%]	inhibition [9] [%]	inhibition [10] [%]
COc1ccc2c(-c3ccnc(Nc4cccc(OC(F)(F)F)c4)n3)cnn2n1	11.5	6.37	6.2	5.92	10.5	8.73	9.62	9.08	9.55	-1.2
CCCN(CCS(C)(=O)=O)Cc1ccc(-c2ccc3ncnc(Nc4ccc(OCc5cccc(F)c5)c(Cl)c4)c3c2)o1	11.1	1.53	1.76	2.96	7.61	2.67	4.13	0.87	2.11	0.58
COc1cccc(-n2ncc3c(N/N=C/c4ccc(F)cc4)ncnc32)c1	21.2	4.9	3.13	7.39	17.2	7.56	9.41	9.36	9.98	-1.54
Nc1nc(-c2cccc(Cl)c2)c(-c2ccc3ncccc3n2)s1	60.1	5.85	5.35	10.7	46.9	5.29	7.53	5.84	7.74	-1.9
CCN(CC)S(=O)(=O)c1ccc(OC)c(Nc2ncc(-c3ccccc3)o2)c1	7.43	-0.08	0.32	4.58	7.11	6.37	11	7	9.26	0.95
COC(=O)Nc1nc2ccc(Oc3ccc(NC(=O)Nc4cccc(Cl)c4)cc3)cc2[nH]1	3.87	1.15	0.9	2.55	4.97	2.25	1.87	3.48	4.19	-1.11
COc1ccc(-c2nn3ncccc3c2-c2ccnc(Nc3ccc4c(c3)OCCO4)n2)cc1	9.82	0.5	1.59	3.01	7.26	-0.55	1.99	-0.94	-0.28	0.86
Cc1cccc(Nc2ncc(-c3ccccc3)o2)c1	14.1	2.53	2.53	2.9	10.2	1.44	4.08	1.8	4.97	0.69
c1ccc(COc2ccc(Nc3ncnc4ccc(-c5ccco5)cc34)cc2)cc1	6.14	1.63	1.55	4.04	3.27	-0.04	0.76	0.84	1.9	1.19
COc1cccc(-c2c[nH]c3c(N/N=C/c4ccncc4)ncnc23)c1	74.5	1.76	6.21	17.5	61.9	5.59	15.2	4.97	13.2	2.3
CCc1nn2ncccc2c1-c1ccnc(NC2CC2)n1	5.59	2.65	2.39	3.11	3.73	1.74	3.6	1.75	5.22	-1.35
Cc1ccc2c(-c3ccnc(Nc4ccccc4)n3)c(-c3ccc(F)cc3)nn2n1	62.1	4.55	10.8	9.04	50.7	6.19	5.86	8.21	5.67	-1.05
N#Cc1c(NC(=O)c2ccc(F)cc2)sc2c1CCCC2	5.3	1.23	1.68	2.23	4.89	-0.35	2.59	0.16	3.36	-0.1
COc1ccc(-c2cc3c(N)ncnc3o2)cc1	9.41	-0.07	1.35	1.42	6.5	-2	-0.96	-3.02	-0.72	1.44
Nc1ncc(-c2cccc(S(N)(=O)=O)c2)c2scc(-c3ccc(F)c(Cl)c3)c12	92.6	3.89	6.87	70.9	91.6	4.66	6.44	7.02	6.15	-0.08
COc1cc2ncn(-c3cc(OCc4ccccc4C(F)(F)F)c(C(=O)N(C)C)s3)c2cc1OC	2.4	0.8	1.58	1.7	2.67	-0.01	3.43	1.15	4.03	0
CCn1c(-c2nonc2N)nc2ccccc21	22.5	4.06	4.74	5.52	13.2	5.56	7.11	6.31	5.79	-1.3
CCn1c(-c2nonc2N)nc2c(C#CC(C)(C)O)nc(OC[C@H](N)c3ccccc3)cc21	35.1	2.26	4.39	6.18	21.1	7.92	42.7	9.64	42.4	-0.06
CC(C)COC(=O)c1ccc2c(c1)/C(=C/Nc1ccc(S(N)(=O)=O)cc1)C(=O)N2	65.3	3.79	33.7	10.3	53.8	46.2	81.5	34	77.9	-0.24

Source: ChEMBL document CHEMBL1961873, “Compounds: GSK PKIS; Assays: Nanosyn kinase panel” (2012)
